Test results from PubChem BioAssay (NCI).
This is part of a sample that, as a whole, favours compounds with a hit. Of some 79,000 tested, about 15% had one in any assay. The source made the active and inactive calls. Cut-off read from the data, not from the text of the source: active = growth inhibition above about 70%; inactive = the rest.

Key:
[1] = NCI Yeast Anticancer Drug Screen. Data for the rad50 strain (AID 155);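 note: 0% = growth of vehicle-only cultures of the same strain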; settings: S. cerevisiae rad50 strain growth inhibition, stronger effect = higher value
Outline: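 Growth of the mutant yeast was measured after compound exposure and referenced to vehicle-treated cultures.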

[2] = NCI Yeast Anticancer Drug Screen. Data for the mec2-1 strain (AID 157); settings: S. cerevisiae mec2-1 strain, stronger effect = higher value
Outline: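 Test agents were screened against the mec2-1 yeast strain, with defined DNA repair or cell cycle alteration. Growth was scored as inhibition against vehicle-only controls.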

[3] = NCI Yeast Anticancer Drug Screen. Data for the sgs1 mgt1 strain (AID 161);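 note: 0% = growth of cultures given vehicle only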; settings: S. cerevisiae sgs1 mgt1 strain, stronger effect = higher value
Outline: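 Test agents were incubated with a DNA-repair-mutant yeast strain. Growth was then read and compared against vehicle-treated controls.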

[4] = NCI Yeast Anticancer Drug Screen. Data for the cln2 rad14 strain (AID 165);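 note: 0% = growth equal to vehicle treated cultures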; settings: S. cerevisiae cln2 rad14 strain, stronger effect = higher value
Outline: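 Growth of compound-exposed yeast (cln2 rad14 genotype) measured and expressed as inhibition relative to vehicle.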

[5] = NCI Yeast Anticancer Drug Screen. Data for the bub3 strain (AID 167); settings: S. cerevisiae bub3 mutant strain, stronger effect = higher value
Outline: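 Whole-cell yeast assay. The mutant strain was incubated with compounds, and growth inhibition was determined by comparison with vehicle-treated cells.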

[6] = NCI Yeast Anticancer Drug Screen. Data for the mlh1 rad18 strain (AID 175); settings: S. cerevisiae mlh1 rad18 strain growth inhibition, stronger effect = higher value
Outline: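 In this whole-cell yeast screen, a strain with altered DNA damage repair is challenged with compound, and its growth is measured against matched vehicle-treated controls.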

[7] = at 5.0 µM (retest, dose inferred, filed as 0.5)
[8] = at 50.0 µM (retest, dose inferred, filed as 5.0)

Measured: growth inhibition

O=C1c2ccccc2CCC1C(O)(C(F)(F)F)C(F)(F)F (stereo not given)
inactive: [1]; [7] 19% | [1]; [8] 13% | [1]; at 50.0 µM -5.3% | [2]; [7] 16% | [2]; [8] 7% | [2]; at 50.0 µM -3.6% | [3]; [7] 22% | [3]; [8] 7% | [3]; at 50.0 µM -35.8% | [4]; [7] 4% | [4]; [8] 11% | [4]; at 50.0 µM 10.9% | [5]; [7] -12% | [5]; [8] 1% | [5]; at 50.0 µM 31.6% | [6]; [7] 22% | [6]; [8] 20% | [6]; at 50.0 µM -11.3%

Cc1cc(N(CCOS(C)(=O)=O)CCOS(C)(=O)=O)ccc1C=Nc1ccccc1C(=O)O
active: [1]; [8] 76% | [1]; at 50.0 µM 83.5% | [2]; at 50.0 µM 74.3% | [3]; at 50.0 µM 79.8% | [6]; [8] 91% | [6]; at 50.0 µM 95.1%
inactive: [1]; [7] 7% | [2]; [7] 15% | [2]; [8] 66% | [3]; [7] 4% | [3]; [8] 62% | [4]; [7] 4% | [4]; [8] 57% | [4]; at 50.0 µM 68.2% | [5]; [7] -2% | [5]; [8] 31% | [5]; at 50.0 µM 38.5% | [6]; [7] 28%

O=C(CNc1ccccc1[N+](=O)[O-])Nn1c(-c2ccccc2)nc2ccccc2c1=O
active: [6]; at 50.0 µM 75.5%
inactive: [1]; [7] 20% | [1]; [8] 36% | [1]; at 50.0 µM 59.1% | [2]; [7] 2% | [2]; [8] 33% | [2]; at 50.0 µM 38.5% | [3]; [7] 17% | [3]; [8] 33% | [3]; at 50.0 µM 69% | [4]; [7] 9% | [4]; [8] 35% | [4]; at 50.0 µM 36% | [5]; [7] -8% | [5]; [8] 34% | [5]; at 50.0 µM 46.7% | [6]; [7] 10% | [6]; [8] 48%

CCCCNC(=S)N/N=C/c1cccc(C)n1
active: [1]; [8] 98% | [2]; [8] 98% | [3]; [8] 98% | [4]; [8] 99% | [5]; [8] 97% | [6]; [8] 99%
inactive: [1]; [7] -3% | [1]; at 50.0 µM 1.35% | [2]; [7] -8% | [2]; at 50.0 µM 32.5% | [3]; [7] -16% | [3]; at 50.0 µM 59.2% | [4]; [7] -11% | [4]; at 50.0 µM 17.4% | [5]; [7] -27% | [5]; at 50.0 µM 42.5% | [6]; [7] 8% | [6]; at 50.0 µM -11.1%

Clc1c(Cl)c(Cl)c(SC2C3CC4C(C3)C42)c(Cl)c1Cl (stereo not given)
inactive: [1]; [7] 31% | [2]; [7] 23% | [3]; [7] 27% | [4]; [7] 12% | [5]; [7] 7% | [6]; [7] 21%
active: [1]; [8] 98% | [1]; at 50.0 µM 98.3% | [2]; [8] 99% | [2]; at 50.0 µM 98.8% | [3]; [8] 97% | [3]; at 50.0 µM 98.8% | [4]; [8] 97% | [4]; at 50.0 µM 97.9% | [5]; [8] 91% | [5]; at 50.0 µM 98% | [6]; [8] 97% | [6]; at 50.0 µM 98.4%

CCCCOCN(CC(CC)CCCC)CC(CC)CCCC (stereo not given)
active: [3]; at 50.0 µM 73.4%
inactive: [1]; [7] 4% | [1]; [8] 15% | [1]; at 50.0 µM 26% | [2]; [7] 3% | [2]; [8] 14% | [2]; at 50.0 µM 12.8% | [3]; [7] 1% | [3]; [8] 29% | [4]; [7] 4% | [4]; [8] 10% | [4]; at 50.0 µM 5.3% | [5]; [7] 1% | [5]; [8] 20% | [5]; at 50.0 µM 18.9% | [6]; [7] -4% | [6]; [8] 37% | [6]; at 50.0 µM 52.1%

O=C1c2cc([N+](=O)[O-])cc3cc([N+](=O)[O-])cc(c23)C(=O)N1CCCNCCNCCCN1C(=O)c2cc([N+](=O)[O-])cc3cc([N+](=O)[O-])cc(c23)C1=O
inactive: [1]; at 50.0 µM 61% | [2]; [7] 32% | [4]; [7] 22% | [5]; [7] 9% | [6]; [7] 66%
active: [1]; [7] 85% | [1]; [8] 93% | [2]; [8] 96% | [2]; at 50.0 µM 77.4% | [3]; [7] 93% | [3]; [8] 94% | [3]; at 50.0 µM 80.9% | [4]; [8] 92% | [4]; at 50.0 µM 83% | [5]; [8] 95% | [5]; at 50.0 µM 83.7% | [6]; [8] 91% | [6]; at 50.0 µM 77.3%

CCOC(=O)C(N=Nc1ccc(Br)c(C)c1)C(C)=O (stereo not given)
active: [1]; [8] 81% | [1]; at 50.0 µM 92.2% | [2]; at 50.0 µM 84.1% | [3]; [8] 92% | [3]; at 50.0 µM 98% | [4]; at 50.0 µM 76.8% | [5]; at 50.0 µM 88% | [6]; [8] 88% | [6]; at 50.0 µM 97.5%
inactive: [1]; [7] -4% | [2]; [7] -7% | [2]; [8] 27% | [3]; [7] 1% | [4]; [7] 11% | [4]; [8] 50% | [5]; [7] -6% | [5]; [8] 64% | [6]; [7] 4%

CC(=O)Nc1ccc(-c2nnc(SCC(=O)Nc3ccc([N+](=O)[O-])cc3)o2)cc1
active: [5]; [8] 92% | [5]; at 50.0 µM 82% | [6]; [8] 74%
inactive: [1]; [7] -1% | [1]; [8] 45% | [1]; at 50.0 µM 33.4% | [2]; [7] -8% | [2]; [8] 65% | [2]; at 50.0 µM 39.3% | [3]; [7] 0% | [3]; [8] 62% | [3]; at 50.0 µM 46% | [4]; [7] 4% | [4]; [8] 56% | [4]; at 50.0 µM -37.9% | [5]; [7] 11% | [6]; [7] 5% | [6]; at 50.0 µM 28.4%

Nc1ccccc1C(=O)/C=C/c1ccccc1
inactive: [1]; [7] 19% | [2]; [7] 4% | [2]; [8] 57% | [3]; [7] -2% | [4]; [7] -23% | [4]; [8] 27% | [5]; [7] 11% | [6]; [7] 21%
active: [1]; [8] 73% | [1]; at 50.0 µM 98.8% | [2]; at 50.0 µM 99% | [3]; [8] 70% | [3]; at 50.0 µM 94.6% | [4]; at 50.0 µM 80.1% | [5]; [8] 73% | [5]; at 50.0 µM 99.2% | [6]; [8] 84% | [6]; at 50.0 µM 96.8%
